In PubChem BioAssay AID1159580 (chemical genetic matrix, 2015):
The campaign covered roughly 5,500 compounds. About 2,000 (36%) were called active. Inconclusive results (about 18%) are left out. No stated cut-off is given here; in the data, active means normalized growth mostly below about 0.91 (no sharp cut-off); inconclusive means no clear call, values can overlap the other calls; inactive means mostly above about 0.92. The list shows a part of the results.

Assay: chemical genetic growth profiling, strain panel (AID 1159580);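 further: tested at 20 µM; growth read once vehicle control cultures reached saturation at 30 °C; 1 = growth at the plate median or of vehicle wells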
Settings: S. cerevisiae deletion strains, growth OD

Measured: normalized growth

Cc1cc(C)cc(Sc2ccc3nnc(-c4ccccc4)n3n2)c1
inactive: locus YAR019C, strain CDC15, stronger effect = lower value 0.983 | locus YBL105C, strain PKC1, stronger effect = lower value 0.988 | locus YBR135W, strain CKS1, stronger effect = lower value 0.984 | locus YBR136W, strain MEC1, stronger effect = lower value 0.977 | locus YBR160W, strain CDC28, stronger effect = lower value 0.988 | locus YDL017W, strain CDC7, stronger effect = lower value 0.986 | locus YDL028C, strain MPS1, stronger effect = lower value 1 | locus YDL101C, strain DUN1, stronger effect = lower value 0.973 | locus YDL108W, strain KIN28, stronger effect = lower value 0.993 | locus YDL132W, strain cdc53, stronger effect = lower value 0.977 | locus YDL214C, strain PRR2, stronger effect = lower value 0.998 | locus YDR052C, strain DBF4, stronger effect = lower value 0.986 | locus YDR054C, strain cdc34, stronger effect = lower value 0.975 | locus YDR226W, strain ADK1, stronger effect = lower value 0.982 | locus YDR477W, strain SNF1, stronger effect = lower value 0.99 | locus YER123W, strain YCK3, stronger effect = lower value 0.972 | locus YER133W, strain GLC7, stronger effect = lower value 0.978 | locus YFL009W, strain cdc4, stronger effect = lower value 0.979 | locus YFL029C, strain CAK1, stronger effect = lower value 0.984 | locus YFR003C, strain YPI1, stronger effect = lower value 0.991 | locus YFR019W, strain FAB1, stronger effect = lower value 0.962 | locus YFR028C, strain CDC14, stronger effect = lower value 0.987 | locus YGR040W, strain KSS1, stronger effect = lower value 0.991 | locus YGR052W, strain FMP48, stronger effect = lower value 1.09 | locus YGR092W, strain DBF2, stronger effect = lower value 0.977 | locus YHR030C, strain SLT2, stronger effect = lower value 1.08 | locus YHR079C, strain IRE1, stronger effect = lower value 1.07 | locus YHR082C, strain KSP1, stronger effect = lower value 1.07 | locus YHR205W, strain SCH9, stronger effect = lower value 0.988 | locus YIL147C, strain SLN1, stronger effect = lower value 1 | locus YJL095W, strain BCK1, stronger effect = lower value 1.06 | locus YJL128C, strain PBS2, stronger effect = lower value 0.933 | locus YJL157C, strain FAR1, stronger effect = lower value 0.982 | locus YJR016C, strain ILV3, stronger effect = lower value 0.979 | locus YJR066W, strain TOR1 (second series), stronger effect = lower value 0.942 | locus YJR066W, strain TOR1, stronger effect = lower value 1.11 | locus YKL048C, strain ELM1, stronger effect = lower value 0.979 | locus YKL067W, strain YNK1, stronger effect = lower value 0.999 | locus YKL101W, strain HSL1, stronger effect = lower value 0.986 | locus YKL193C, strain SDS22, stronger effect = lower value 0.983 | locus YKL203C, strain TOR2, stronger effect = lower value 1.06 | locus YLR113W, strain HOG1, stronger effect = lower value 0.978 | locus YLR133W, strain CKI1, stronger effect = lower value 0.998 | locus YLR403W, strain SFP1, stronger effect = lower value 1 | locus YML070W, strain DAK1, stronger effect = lower value 0.983 | locus YMR001C, strain CDC5, stronger effect = lower value 0.981 | locus YMR205C, strain PFK2 (second series), stronger effect = lower value 0.997 | locus YMR277W, strain FCP1, stronger effect = lower value 0.986 | locus YNL006W, strain LST8, stronger effect = lower value 0.998 | locus YNL020C, strain ARK1, stronger effect = lower value 1 | locus YNL161W, strain CBK1, stronger effect = lower value 0.986 | locus YNL183C, strain NPR1, stronger effect = lower value 1.1 | locus YNL207W, strain RIO2, stronger effect = lower value 0.989 | locus YNL222W, strain SSU72, stronger effect = lower value 0.983 | locus YNL307C, strain MCK1 (second series), stronger effect = lower value 0.995 | locus YOL078W, strain AVO1, stronger effect = lower value 0.992 | locus YOL136C, strain PFK27, stronger effect = lower value 0.995 | locus YOR061W, strain CKA2, stronger effect = lower value 0.986 | locus YOR119C, strain RIO1, stronger effect = lower value 0.993 | locus YOR231W, strain MKK1, stronger effect = lower value 1.05 | locus YOR329C, strain SCD5, stronger effect = lower value 0.985 | locus YPL031C, strain PHO85, stronger effect = lower value 0.978 | locus YPL153C, strain RAD53, stronger effect = lower value 0.944 | locus YPL204W, strain HRR25, stronger effect = lower value 0.965 | locus YPL209C, strain IPL1, stronger effect = lower value 0.985 | locus YPL256C, strain CLN2, stronger effect = lower value 1.04 | locus YPR025C, strain CCL1, stronger effect = lower value 0.984 | locus YPR106W, strain ISR1, stronger effect = lower value 0.977 | locus YPR111W, strain DBF20, stronger effect = lower value 0.982 | strain NNK1, stronger effect = lower value 0.98 | strain TSCII, stronger effect = lower value 0.982
